Test results: PubChem BioAssay (NCI)
The panel holds about 83,000 compounds, 20% with a hit somewhere; the sample as a whole holds those more often.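 96-well plates, one dose, 48 hours. Percent growth reported; active if below 10.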 Unmarked numbers belong to inactive results. Active and inactive are the calls of the source.

tested on: MDA-MB-468 breast; assay: NCI-60 one-dose screen, 48 h (100 = growth as untreated, 0 = no growth, -100 = all killed); details: 10 µM unless noted

SMILES | growth
N#Cc1cncc(-c2ccc3ncnc(Nc4cccc(Cl)c4)c3c2)c1 | 9.34% (active)
O=C(CBr)CN1C(=O)c2ccccc2C1=O | 103%
COc1ccc(-c2cn3c(C(=O)Nc4ccccc4Cl)c(-c4ccccc4)c4c3n2CCCC4)cc1 | 84.1%
CN1C(=O)N(C)C2C1NN=c1s/c(=C\c3ccccn3)c(=O)n12 (stereo unspecified) | 88.8%
CCCCCCCCCCCCCCCc1cc(O)ccc1[N+](=O)[O-] | 111%
COc1ccccc1NC1=C(Cl)C(=O)c2nc(C)ccc2C1=O | -79.7% (active)
